Source: PubChem BioAssay (National Center for Advancing Translational Sciences (NCATS))
FMDV inh – blocks foot and mouth disease virus; FMDV antiviral cell-based qHTS; Potency, µM (titrated, usually from 57.9 µM), for inactives: at the highest dose activity change, negative = inhibition, actives largely listed as inhibitors; actives 1.2% (n = 410,000); calls by dose curve; tested in HEK293T cells; note: read-out not given here; potency is the fitted concentration of half-maximal effect; nearly all actives have a fitted effect of over 45% in size
Giardia FBPA inh – Giardia lamblia aldolase inhibition; A8B2U2; purified Giardia FBPA; Potency, µM (series often up to 59.6 µM), without a hit: at the highest dose activity, negative = inhibition, usual class: inhibitors; actives 0.71% (n = 290,000); AID 2451; note: potency is the fitted concentration of half-maximal effect; nearly all actives have a fitted effect of over 55% in size
Target sequence (A8B2U2 whole entry, looked up): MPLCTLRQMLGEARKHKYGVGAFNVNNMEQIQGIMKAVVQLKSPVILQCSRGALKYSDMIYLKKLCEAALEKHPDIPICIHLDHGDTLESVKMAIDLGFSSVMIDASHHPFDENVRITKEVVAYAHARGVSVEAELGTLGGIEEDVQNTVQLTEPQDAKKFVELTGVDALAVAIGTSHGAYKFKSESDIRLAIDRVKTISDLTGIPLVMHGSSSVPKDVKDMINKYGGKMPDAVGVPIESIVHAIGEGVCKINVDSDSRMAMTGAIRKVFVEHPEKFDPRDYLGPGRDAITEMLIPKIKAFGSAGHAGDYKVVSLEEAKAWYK
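Giardia FBPA (40 nM reagent) was preincubated 10 min at RT with compound (up to 57.5 uM final), then substrate plus GAPDH/TPI/NAD/arsenate coupling system with diaphorase/resazurin was added; resorufin fluorescence (525/598 nm) was read after 20 min.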
HCMV inh – inhibitors of human cytomegalovirus; HFF cells, HCMV-luciferase reporter, 72 h; stronger effect = lower value; activity change, negative = inhibition, % at 57.5 µM; actives 4.5% (n = 410,000); AID 1259415; in the data active = activity change below about -60%; inconclusive = no clear call, values can overlap the other calls; inactive = above about -39%
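After 16 h attachment at 37C, HFF cells received test compound and HCMV-luciferase (1 PFU/cell); reporter luminescence read 72 h later, data normalized against buffer-only and known inhibitor Salinomycin.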
Tb PYK inh – inhibitors of Trypanosoma brucei pyruvate kinase. Q57TT1. AID 624173. actives 0.12% (n = 410,000). TbPYK enzyme, Kinase-Glo Plus ATP luminescence, 45 min. Potency, µM (doses to about 76.8 µM), for the others: at the highest dose activity, negative = inhibition, most hits filed as inhibitors; note: potency is the fitted concentration of half-maximal effect; nearly all actives have a fitted effect of over 50% in size
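Enzyme and substrate buffer are dispensed first and compound is pin-transferred. ADP at 130 uM final then starts the reaction, which runs 45 min at room temperature. Detection reagent is added for 10 min before luminescence is imaged.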
RE007 growth inh – less growth of the S. pombe RE007 Vpr strain. AID 651644. Potency, µM (top dose mostly 92.2 µM), without a hit: top-dose activity change, negative = less growth, usual class: inhibitors. S. pombe RE007 Vpr strain, BacTiter-Glo ATP luminescence, 24 h. actives 0.21% (n = 360,000); active = well fitted falling curve with a large enough effect; inconclusive = small, poorly fitted or top-dose-only effect; inactive = no such curve, though single readings can be large or run the other way; note: potency is the fitted concentration of half-maximal effect; nearly all actives have a fitted effect of over 50% in size
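Fission yeast strain RE007, carrying one chromosomally integrated HIV-1 vpr copy, was seeded at OD 0.01 in PMG+AL medium with 23 nL pinned compound. After 24 h at 30 °C and 99% humidity, viability was read by BacTiter-Glo luminescence.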
Sm TGR inh – S. mansoni TGR enzyme inhibition. Potency, µM (titrated, usually from 114 µM), for inactives: at the top dose activity change, negative = inhibition, usual class: inhibitors. purified TGR, DTNB reduction, TNB absorbance 405 nm. AID 485364. Q962Y6. actives 3% (n = 360,000); note: potency is the fitted concentration of half-maximal effect; nearly all actives have a fitted effect of over 60% in size
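TGR 20 nM + NADPH 100 uM (dispensed conc.), cpd preinc 15 min RT; start with NADPH (500 uM addition) then DTNB (15 mM addition). Kinetic TNB absorbance, 405 nm filter. Four-parameter Hill fit across titration.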
Starred values were filed as active, the others as inactive; ? = inconclusive; nt = no result shown; + = active, no number; ! = not active in a repeat; [ ] = another dose, or the depositor's remark. Compounds with a hit are over-represented: about 7.7% of the library has one in this group of screens. Unless noted, calls come from the whole dose curve; as a rule, active = well fitted curve in the direction sought with a large enough effect; inconclusive = small, poorly fitted or top-dose-only effect, or another doubt; inactive = no such curve, though single readings can be large; an effect the other way counts as inactive or inconclusive. % is set by controls: 0 for no effect and ±100 for the full control effect.

SMILES | FMDV inh | Giardia FBPA inh | HCMV inh | Tb PYK inh | RE007 growth inh | Sm TGR inh
C/C=C/C=C\C(=O)Nc1cccc(C2=NOC3(C2)C[C@@H](C(N)=O)N(C(=O)c2cc([N+](=O)[O-])cc([N+](=O)[O-])c2)C3)c1 (stereo not given in full) | -15% | -25% | ? | -3% | -6% | 3.5µM*
CCOc1ccccc1CNC(=O)CCn1c(=O)c2cccn2c2ccc(F)cc21 | -14% | nt | ? | 4% | nt | -4%
COc1ccc(S(=O)(=O)N2CCCCC2c2cc(C(=O)NCc3ccccc3)no2)cc1 (stereo not given) | 1% | nt | -62* | 4% | 3% | nt
CC[C@@H](C)[C@@H](C(=O)Nc1ccc(C)cc1)N1Cc2ccccc2C1=O | -18% | nt | 2 | -3% | nt | 15%
O=[N+]([O-])c1ccc2c(c1)C(=Nc1ccccc1)c1ccccc1-2 | -6% | nt | -92* | 3% | -2% | nt
O=C(C1=C[C@@H](C2CCCCC2)C[C@@H](OCCCCO)O1)N1CCOCC1 | 0% | 0% | 27 | -1% | 9% | 0%
O=C(Cc1ccc([N+](=O)[O-])cc1)N/N=C/c1ccc([N+](=O)[O-])o1 | -13% | -29% | -18 | -1% | -8% | ?
O=C(c1ccc(S(=O)(=O)N2CCc3ccccc3C2)cc1)N1CCCCC1 | -24% | 3% | -62* | 2% | 12% | -11%
CCOc1ccc(NC(=O)Cn2c(CCC(=O)O)ccc2-c2ccc(C)cc2)cc1 | -12% | nt | 18 | -7% | nt | -7%
NC(=O)C1CCN(C(=O)c2ccc(NC(=O)c3nsc4ccccc34)cc2)CC1 | ? | nt | 39 | -4% | nt | -3%
COc1cccc(-c2nc(NCc3ccccc3)c3ccccc3n2)c1O | 10% | -4% | -3 | -2% | 3% | 4%
COc1ccccc1N1CCN(Cc2ccccc2)CC1 | 3% | -23% | -36 | 1% | -21% | 2%
CCCc1nnc(NC(=O)CCC(=O)N2CCN(CCOc3ccc(C)cc3)CC2)s1 | 0% | 2% | ? | 6% | 12% | -14%
O=C(c1ccncc1)N1CCC2(CCCN(Cc3nccs3)C2)CC1 | -4% | 0% | nt | 1% | nt | nt
C/C=C\C=C/C(=O)Nc1cccc(C2=NOC3(C2)C[C@@H](C(N)=O)N(C(=O)/C=C/CC)C3)c1 (stereo not given in full) | 8% | -19% | nt | 4% | -2% | 1.8µM*
O=C(Nc1nnc(-c2ccncc2)o1)c1ccc2ccccc2c1 | -6% | 10% | -95* | 1% | 4% | -6%
NC(=O)c1ccccc1NC(=O)/C=C/C(=O)O | 15% | 4% | 4 | 1% | 8% | 3%
CO[C@H]1C[C@@H]2CC[C@@H](C)[C@@](O)(O2)C(=O)C(=O)N2CCCC[C@H]2C(=O)OC([C@H](C)C[C@@H]2CC[C@@H](O)[C@H](OC)C2)CC(=O)[C@H](C)/C=C(\C)[C@@H](O)[C@@H](OC)C(=O)[C@H](C)C[C@H](C)/C=C/C=C/C=C/1C (stereo not given in full) | -20% | -16% | nt | nt | nt | nt
Cc1cccn2c(=O)c(/C=C(\C#N)C(N)=O)c(N3CCN(c4ccccc4)CC3)nc12 | 0% | -5% | ? | -8% | 2% | -9%
Cc1ccccc1CCNC(=O)c1ccc(Cl)c(S(=O)(=O)N2CC(C)OC(C)C2)c1 (stereo not given) | 18µM* | nt | -88* | 5% | 19% | -26%
CN(Cc1cccs1)c1ncnc2sccc12 | ? | -9% | -78* | -2% | 16% | -10%
COc1cc(CNc2ccc3[nH]c(=O)[nH]c3c2)cc(Cl)c1OCC(=O)NC(C)(C)C | -25% | 10µM* | -34 | -20% | -15% | ?
COC(=O)C1C2CC3c4[nH]c5cc(OC)ccc5c4CCN3CC2CC(OC(=O)c2cc(OC)c(OC)c(OC)c2)C1OC (stereo not given) | -15% | ? | nt | nt | nt | nt
O=C(c1ccc2c3n(nc2c1)-c1ccccc1CO3)N1CCCCC1 | 15% | 0% | 18 | ? | ? | -2%
CN=CC1=C(O)c2ccccc2C1=O | 54% | 0% | 22 | 4% | -7% | -17%
SMILES | FMDV inh | Giardia FBPA inh | HCMV inh | Tb PYK inh | RE007 growth inh | Sm TGR inh
CCc1ccc(NC(=O)CCCOc2cc(=O)n(C)c3ccccc23)cc1 | 1% | nt | -98* | -6% | 9% | nt
Cc1ccc(NC(=O)C2CCN(c3ncnc4c3nc3n4CCCCC3)CC2)cc1Cl | ? | -20% | -14 | 9% | 8% | -14%
Cc1cccc(NC(c2ccccc2F)c2ccc3ccc(C)nc3c2O)n1 (stereo not given) | -18% | nt | -18 | -1% | nt | 5µM*
Cc1cccc2nc(-c3cccnc3)c(Nc3ccccc3)n12 | 32µM* | 21% | -74* | -6% | 18% | -9%
CC1C(=O)OC2C1CCC1(C)CCC(=O)C(C)C21 (stereo not given) | -25% | 8% | -32 | -10% | -16% | 3.5µM*
C[C@H](CO)N1C[C@H](C)[C@H](CN(C)C(=O)Nc2cccc3ccccc23)Oc2ncc(Br)cc2C1=O | nt | nt | -17 | nt | nt | nt
OC(COCC1CC=CCC1)Cn1cnc2ccccc21 (stereo not given) | ? | -7% | -23 | -8% | 3% | 5%
C=CCn1c(C)cc(C(=O)Cn2c(C(C)O)nc3ccccc32)c1C (stereo not given) | ? | -1% | -66* | 3% | ? | -6%
CCc1ccc(NC(=O)N2CCN(Cc3nc4ccc(C)cc4o3)CC2)cc1 | ? | nt | -6 | -1% | nt | 1%
COc1ccc(CCNC[C@H](O)COc2cccc(C)c2)cc1OC | nt | nt | nt | 0% | nt | nt
CNC(=O)CSc1nnc(-c2ccccc2)n1C | 251µM* | 4% | -21 | 1% | -2% | 7%
COc1cc2[nH]c(=S)nc(NC3CCCCCC3)c2cc1OC | ? | 4% | -74* | -6% | -14% | 1%
COc1ccc(OC2CCN(S(=O)(=O)c3ccc(F)cc3)CC2)cc1 | -12% | 8% | -18 | -11% | 14% | 43%
O=C(CCSCCC(=O)NCc1cccs1)NCc1cccs1 | 5% | 0% | -27 | -3% | 7% | 40µM*
Cc1ccc(S(=O)(=O)NCC23C=CC(O2)C2C(=O)N(c4ccccc4)C(=O)C23)cc1 (stereo not given) | -5% | 0% | 23 | -17% | 8.9µM* | 3.2µM*
Cc1ccc2nc(CSc3nnc(-c4ccco4)o3)cc(=O)n2c1 | -9% | ? | -21 | -14% | 5% | 0%
CN(C)CCN(Cc1ccc(Cl)cc1)c1ccccn1 | 0% | -7% | -62* | 1% | -10% | -7%
COc1ccc(C)c2sc(N(Cc3cccnc3)C(=O)CCc3ccccc3)nc12 | -7% | nt | + | 0%[15.4 µM] | nt | 7%
COc1cccc(COC(=O)c2nn(-c3ccccc3)nc2N)c1 | 25µM*! | -1% | -25 | 3% | 15% | -1%
